High-throughput results deposited in PubChem BioAssay by National Center for Advancing Translational Sciences (NCATS).
uPA surface inh = qHTS for Inhibitors of Cell Surface uPA Generation; cell surface uPA generation assay, qHTS; Potency, µM (doses to about 38.3 µM), most hits filed as inhibitors; 330,000 tested, 0.31% active; active = well fitted inhibition curve with a large enough effect; inconclusive = small, poorly fitted or top-dose-only effect; inactive = no such curve, though single readings can be large or run the other way; tested in mouse RAW 264.7 cells; also: nearly all actives have a fitted effect of over 55% in size
DT40 TDP1 CPT = qHTS for Inhibitors of human tyrosyl-DNA phosphodiesterase 1 (TDP1): qHTS in cells in presence of CPT | AID 686979, 2013 | chicken DT40 Tdp1-/-;hTDP1 cells + 20 nM CPT, ATP luminescence, 48 h | Potency, µM (series often up to 46.2 µM), actives largely listed as inhibitors | 420,000 tested, 12% active; also: nearly all actives have a fitted effect of over 55% in size
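Cell growth measured by CellTiter-Glo luminescence after a minimum 48 h, 37 C compound exposure with 20 nM CPT in Tdp1-knockout DT40 cells stably expressing hTDP1, seeded 400/well; qHTS titration format.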
HT1080 IDH1KD tx = qHTS for induction of synthetic lethality in tumor cells producing 2HG: qHTS for the HT-1080-IDH1KD cell line. 360,000 tested, 2% active. Potency, µM (titrated, usually from 46.1 µM), most hits filed as cytotoxic. HT-1080 IDH1 knockdown viability, ATP luminescence, 48 h
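HT-1080-IDH1KD cells (IDH1 knocked down), 750/well in RPMI with 5% FBS, treated with compound 48 h at 37 degrees C. Viability by CellTiter-Glo luminescence, normalised to DMSO and no-cell wells; concentration-response curves classed.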
TDP1 cell noCPT = qHTS for Inhibitors of human tyrosyl-DNA phosphodiesterase 1 (TDP1): qHTS in cells in absence of CPT; DT40 Tdp1-/- hTDP1 cells, no CPT, ATP luminescence, 48 h; Potency, µM (titrated, usually from 46.2 µM), usual class: inhibitors; 420,000 tested, 15% active; also: nearly all actives have a fitted effect of over 55% in size
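Cells were dispensed at 400 per well, compounds added by pin tool, plates incubated ≥48 hr at 37 °C, then CellTiter-Glo added for 30 min at room temperature before luminescence reading. Line: DT40 Tdp1-/- complemented with hTDP1; camptothecin omitted.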
HT1080-NT tox = qHTS for induction of synthetic lethality in tumor cells producing 2HG: qHTS for the HT-1080-NT fibrosarcoma cell line; Potency, µM (doses to about 46.1 µM), hits mostly cytotoxic; 360,000 tested, 1.6% active; AID 686970, 2013; HT-1080-NT fibrosarcoma viability, CellTiter-Glo ATP luminescence, 48 h;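 also: NT is the 2HG producing partner of a matched IDH1 knockdown line; nearly all actives have a fitted effect of over 55% in size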
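Read-out is CellTiter-Glo luminescence after 10 minutes at room temperature, following 48 hours' compound treatment of HT-1080-NT cells (750 cells/well, RPMI, 5% FBS, 37 degrees C).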
IL-1B inflam inh = qHTS for Inhibitors of Inflammasome Signaling: IL-1-beta AlphaLISA Primary Screen; THP-1 LPS/ATP IL-1B secretion, AlphaLISA, 16 h; active compounds read low; activity change, % at 57.5 µM; 360,000 tested, 4.7% active; AID 743279, 2014; in the data active = activity change below about -50%; inconclusive = mostly about -30% to -49%
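THP-1 cells pretreated 1 hr with compounds (up to 57.5 uM final), then stimulated with LPS (250 ng/mL final) plus ATP (1.25 mM final); secreted IL-1B measured by AlphaLISA after 16 hr, decreased signal indicating inhibition.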
Each line names hits and unclear results; the compound was inactive in the other large screens; ! = not active in a repeat. Most compounds without a hit are left out; they make up all but 19% or so of the library. Unless noted, calls follow the shape of the dose curve; as a rule, active = well fitted curve in the direction sought with a large enough effect; inconclusive = small, poorly fitted or top-dose-only effect, or another doubt; inactive = no such curve, though single readings can be large; an effect the other way counts as inactive or inconclusive.

Cc1ccc(S(=O)(=O)CCC(=O)OCC(=O)N(C)c2ccccc2)cc1	none
COc1ccc(NC(=O)Nc2ccc3c(c2)CC(=O)N([C@H](C)CO)C[C@H](C)[C@H](CN(C)Cc2ccc(C(=O)O)cc2)O3)cc1	none
Cc1nn(-c2ccccc2)c(C)c1C(=O)OCC(=O)Nc1ccccc1C(F)(F)F	DT40 TDP1 CPT inconclusive, TDP1 cell noCPT inconclusive
COc1ccccc1NS(=O)(=O)c1cccc(NC(=O)C2CC2)c1	DT40 TDP1 CPT inconclusive
CN(C(=O)COC(=O)CCCN1C(=O)c2cccc3cccc(c23)C1=O)C1CCS(=O)(=O)C1 (stereo not drawn)	none
Cc1csc2ncnc(N3CCN(C(=S)Nc4ccc(F)cc4F)CC3)c12	DT40 TDP1 CPT inconclusive, TDP1 cell noCPT 15µM
CCCn1c(=O)[nH]c(=O)c2c1nc(-c1ccc(OC(F)(F)C(F)C(F)(F)F)cc1)n2CCOC (stereo not drawn)	DT40 TDP1 CPT inconclusive, TDP1 cell noCPT 16µM
Cc1cc(C)nc(Sc2nc(Nc3ccccc3)nc(Sc3nc(C)cc(C)n3)n2)n1	TDP1 cell noCPT 29.1µM, IL-1B inflam inh -53.7
COc1ccc(/C=N/n2cc(-c3ccc(OC)cc3)nc2N)cc1	DT40 TDP1 CPT inconclusive, TDP1 cell noCPT inconclusive
CC1=C(/C=C/C(C)=C/C=C/C(C)=C\C(=O)O)C(C)(C)CCC1	DT40 TDP1 CPT inconclusive, TDP1 cell noCPT 23µM!
O=C1CC(c2ccccc2)=C(c2ccccc2)C1c1ccccc1 (stereo not drawn)	DT40 TDP1 CPT 29.1µM, TDP1 cell noCPT inconclusive
Oc1ccc(NCc2ccccc2OCc2ccccc2)cc1	DT40 TDP1 CPT 18µM, HT1080 IDH1KD tx inconclusive, TDP1 cell noCPT 23µM, IL-1B inflam inh -74
O=C1Nc2ccc3c(c2C1=Cc1cc2c(cc1Br)OCO2)OCO3	DT40 TDP1 CPT 3.3µM, TDP1 cell noCPT 4.6µM, HT1080-NT tox inconclusive
COc1ccccc1NC(=O)COC(=O)c1c(C)nn(-c2ccccc2)c1C	DT40 TDP1 CPT 18µM, TDP1 cell noCPT 18µM, IL-1B inflam inh inconclusive
CCNc1nc(SCC(=O)Nc2ccc(Cl)c(Cl)c2)nc(N2CCOCC2)n1	DT40 TDP1 CPT inconclusive, HT1080 IDH1KD tx inconclusive, TDP1 cell noCPT 18µM, HT1080-NT tox inconclusive, IL-1B inflam inh -59
O=C1C=CC(=Nc2ccc(F)cc2)O1	DT40 TDP1 CPT 2.3µM, HT1080 IDH1KD tx inconclusive, TDP1 cell noCPT 4.6µM, HT1080-NT tox inconclusive, IL-1B inflam inh -51
COC(=O)Nc1ccc2[nH]cc(CCNC(C)=O)c2c1	DT40 TDP1 CPT inconclusive (no result: uPA surface inh, HT1080 IDH1KD tx, HT1080-NT tox, IL-1B inflam inh)
COc1ccc(N(C(=O)c2snc(C(N)=O)c2N)C(C(=O)NCc2ccccc2)c2ccc(F)cc2)c(OC)c1 (stereo not drawn)	DT40 TDP1 CPT 25.9µM, HT1080 IDH1KD tx inconclusive, TDP1 cell noCPT inconclusive, HT1080-NT tox inconclusive, IL-1B inflam inh inconclusive
O=C1c2ccccc2C(=O)N1CCCCc1cn(C[C@H]2CC[C@@H]([C@@H]3CC[C@H](Cn4cc(CCCCN5C(=O)c6ccccc6C5=O)nn4)O3)O2)nn1	DT40 TDP1 CPT 16µM, TDP1 cell noCPT 16µM
O=C(CSc1nc2ccccc2o1)N1N=C(c2cccs2)CC1c1ccc(F)cc1 (stereo not drawn)	DT40 TDP1 CPT inconclusive, TDP1 cell noCPT inconclusive
Cc1cc2c(cc1C)C(c1cc(Br)ccc1F)CC(=O)N2 (stereo not drawn)	DT40 TDP1 CPT inconclusive, HT1080 IDH1KD tx inconclusive, TDP1 cell noCPT 16.4µM, HT1080-NT tox inconclusive
CCC(=O)Nc1ccccc1-c1nc2ccccc2n(CC(=O)c2ccc(C)cc2)c1=O	none (no result: uPA surface inh, HT1080 IDH1KD tx, HT1080-NT tox, IL-1B inflam inh)
CC(=O)Nc1ccc(OCC(O)Cn2cnc3ccccc32)cc1 (stereo not drawn)	none
CCCCOc1ccc(C(=O)NCC2(N3CCN(C)CC3)CCCCC2)cc1	DT40 TDP1 CPT inconclusive, TDP1 cell noCPT 18.4µM (no result: uPA surface inh, HT1080 IDH1KD tx, HT1080-NT tox, IL-1B inflam inh)
